Data reported in PubChem BioAssay (NCI).
Compounds without any hit were thinned out: in the full panel of roughly 79,000, 15% have a hit. A number with no mark means an inactive call. The source made the active and inactive calls. No stated cut-off is given here; in the data, active means growth inhibition above about 70%; inactive means the rest.

Assay: NCI Yeast Anticancer Drug Screen. Data for the wt1 strain (AID 149);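 further: 0% = growth of vehicle-treated wt1 cultures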
Settings: S. cerevisiae wt1 strain (SPY 50644) growth inhibition, hits give high values
Protocol: Growth inhibition of yeast strains with defined genetic alterations is measured as a screen for potential anti-cancer activity. Selected strains with alterations in DNA damage repair or cell cycle control were exposed to compounds and growth inhibition was measured relative to vehicle treated controls. The strain used in this assay is wt1

**Q.** For `CCCCN(CCCC)c1ccc(N=Nc2ccc(S(=O)(=O)O)cc2)cc1`, which growth inhibition (at 1.2 µM) is on record?
**A.** -9%

**Q.** What about the growth inhibition (at 3.7 µM) of the same compound?
**A.** 2%

**Q.** What about the growth inhibition (at 11.0 µM) of the same compound?
**A.** 33%

**Q.** What about the growth inhibition (at 33.0 µM) of the same compound?
**A.** 97% (active)

**Q.** What about the growth inhibition (at 100.0 µM) of the same compound?
**A.** 97% (active)

**Q.** With `O=C(Cc1ccccc1)NN1C(=O)C(Cl)C1c1cc(Br)cc(Br)c1O` (stereo not given) as the compound, how does the growth inhibition (at 1.2 µM) read?
**A.** -9%

**Q.** What about the growth inhibition (at 3.7 µM) of the same compound?
**A.** -5%

**Q.** And the growth inhibition (at 11.0 µM)?
**A.** 73% (active)

**Q.** What about the growth inhibition (at 33.0 µM) of the same compound?
**A.** 94% (active)

**Q.** What about the growth inhibition (at 100.0 µM) of the same compound?
**A.** 89% (active)

**Q.** For `CCOC(=O)/C(=C\c1cccc(C)c1)C(C)=O`, which growth inhibition (at 1.2 µM) is on record?
**A.** -37%

**Q.** What about the growth inhibition (at 3.7 µM) of the same compound?
**A.** -15%

**Q.** What about the growth inhibition (at 11.0 µM) of the same compound?
**A.** 29%

**Q.** What about the growth inhibition (at 33.0 µM) of the same compound?
**A.** 88% (active)

**Q.** And the growth inhibition (at 100.0 µM)?
**A.** 98% (active)

**Q.** Which growth inhibition (at 1.2 µM) does the source give for `O=C(O)c1ccccc1C(=O)OC1CCc2ccccc2C1` (stereo not given) here?
**A.** -5%

**Q.** What about the growth inhibition (at 3.7 µM) of the same compound?
**A.** -7%

**Q.** And the growth inhibition (at 11.0 µM)?
**A.** -80%

**Q.** And the growth inhibition (at 33.0 µM)?
**A.** -1%

**Q.** What about the growth inhibition (at 100.0 µM) of the same compound?
**A.** 27%

**Q.** For `O=C1c2ccccc2-c2ccc(N=Cc3ccccc3)cc21`, which growth inhibition (at 1.2 µM) is on record?
**A.** 1%

**Q.** And the growth inhibition (at 3.7 µM)?
**A.** 8%

**Q.** What about the growth inhibition (at 11.0 µM) of the same compound?
**A.** 14%

**Q.** What about the growth inhibition (at 33.0 µM) of the same compound?
**A.** 27%

**Q.** What about the growth inhibition (at 100.0 µM) of the same compound?
**A.** 69%

**Q.** What does the source list for `O=S1(=O)CCC2=CC(C(F)(F)F)=CC(C(F)(F)F)=CN21`?
**A.** growth inhibition (at 1.2 µM): 2%; growth inhibition (at 3.7 µM): 29%; growth inhibition (at 11.0 µM): 53%; growth inhibition (at 33.0 µM): 83% (active); growth inhibition (at 100.0 µM): 98% (active)

**Q.** Which results are given for `O=C(Cc1ccccc1)NNc1nc(NNC(=O)c2ccncc2)nc(Nc2ccc([N+](=O)[O-])cc2)n1`?
**A.** growth inhibition (at 1.2 µM): -81%; growth inhibition (at 3.7 µM): 3%; growth inhibition (at 11.0 µM): 12%; growth inhibition (at 33.0 µM): 19%; growth inhibition (at 100.0 µM): 17%

**Q.** Which growth inhibition (at 1.2 µM) does the source give for `COC1=CCC23C(=O)C=CC(=O)C2(C1)C(=O)c1ccccc1C3=O` (stereo not given) here?
**A.** -34%

**Q.** And the growth inhibition (at 3.7 µM)?
**A.** -24%

**Q.** And the growth inhibition (at 11.0 µM)?
**A.** -16%

**Q.** And the growth inhibition (at 33.0 µM)?
**A.** -1%

**Q.** What about the growth inhibition (at 100.0 µM) of the same compound?
**A.** 93% (active)
